DT40 TDP1 no CPT = qHTS for Inhibitors of human tyrosyl-DNA phosphodiesterase 1 (TDP1): qHTS in cells in absence of CPT. actives 15% (n = 420,000). AID 686978, 2013. DT40 Tdp1-/- hTDP1 cells, no CPT, ATP luminescence, 48 h. Potency, µM (highest dose often 46.2 µM), usual class: inhibitors; also: nearly all actives have a fitted effect of over 55% in size
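Stably hTDP1-transfected Tdp1-null chicken DT40 cells were treated with library compounds minus camptothecin and grown for at least 48 hr at 37 °C, after which cellular ATP was quantified by luminescence.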
S2 tox = reduces viability in counter-screen for ATXN expression inhibitors | Potency, µM (doses to about 56.7 µM), hits mostly cytotoxic | actives 0.49% (n = 400,000) | S2 cells (HEK-293 line with an ATXN2-luciferase reporter) viability, CellTiter-Fluor protease fluorescence, 24 h; also: nearly all actives have a fitted effect of over 40% in size
TGFb SMAD3 inh = TGF-b pathway inhibition | HepG2 CAGA-GFP TGF-b/SMAD3 reporter, GFP fluorescence, 18 h; TGF-beta stimulated, 500 pg/mL final | Potency, µM (titrated, usually from 46.1 µM), most hits filed as inhibitors | actives 1.2% (n = 410,000) | AID 588855; also: nearly all actives have a fitted effect of over 65% in size
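Read-out: total well GFP (ex488/em500-530) summed from mean per-cell fluorescence. Cells: HEPG2 CAGA-GFP, 1% FBS DMEM, 18 h at 37 degrees C with 500 pg/mL final TGF-beta. Unstimulated wells served as the full-inhibition control; stimulated DMSO wells = 0%.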
HepG2 tox = kills HepG2 cells in TGF-b inhibitor counter-screen; HepG2 CAGA-GFP viability, ATP luminescence, 18 h; Potency, µM (series often up to 46.1 µM), usual class: cytotoxic; actives 0.76% (n = 410,000); AID 588856
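CellTiter-Glo luminescence gave cytotoxicity after 18 hours at 37 degrees C. The cells were HepG2 CAGA-GFP in 1% FBS DMEM, stimulated with 500 pg/mL TGF-beta after compound addition. %Activity was normalised to no-cell wells (complete cell-killing) and DMSO (no toxicity), and curves were fitted and classified.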
ATXN2 expr inh = reduces ATXN2 reporter expression in HEK-293 cells; AID 1745845; Potency, µM (top dose mostly 57 µM), hits mostly inhibitors; actives 0.72% (n = 360,000); HEK-293 ATXN2-luciferase reporter, luminescence, 24 h; also: nearly all actives have a fitted effect of over 55% in size
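ATXN2-luciferase reporter cells (luciferase flanked by upstream and downstream ATXN2 gene portions) were treated 24 h at 37 °C with compounds at up to 57 uM. SteadyGlo luminescence gave expression; GF-AFC fluorescence gave viability.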
TDP1 cell CPT = DT40-hTDP1 cell growth loss with CPT; actives 12% (n = 420,000); chicken DT40 Tdp1-/-;hTDP1 cells + 20 nM CPT, ATP luminescence, 48 h; Potency, µM (series often up to 46.2 µM), most hits filed as inhibitors; also: nearly all actives have a fitted effect of over 55% in size
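Chicken DT40 Tdp1-/- cells stably complemented with human TDP1 were seeded at 400 cells/well in medium containing 20 nM camptothecin, exposed to pin-transferred compounds, and grown at 37 °C for at least 48 hr. Viability was read as ATP luminescence.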
A number is an active result; n = inactive; u = inconclusive; x = not tested or not shown; [ ] = remark or other dose. The list is not random: actives were taken first. Their share in the collection is about 17%. Calls follow the shape of the dose curve; as a rule, active = well fitted curve in the direction sought with a large enough effect; inconclusive = small, poorly fitted or top-dose-only effect, or another doubt; inactive = no such curve, though single readings can be large; an effect the other way counts as inactive or inconclusive.

SMILES | DT40 TDP1 no CPT | S2 tox | TGFb SMAD3 inh | HepG2 tox | ATXN2 expr inh | TDP1 cell CPT
COCCCNC(=O)N1CCN(c2nnc(C)c3c(C)n(-c4ccc(Cl)cc4)nc23)CC1 | n | n | n | n | n | n
Cc1ccccc1Nc1c(-c2ccc(Cl)s2)nc2c(C)cccn12 | u | n | n | n | n | u
COc1ccc(N2CCN(C(=O)c3oc4ccccc4c3NC(=O)Cc3ccc(OC)c(OC)c3)CC2)cc1 | n | n | n | n | n | u
CC(=O)N1c2ccc(S(=O)(=O)NCCC(=O)NCc3ccc(N(C)C)cc3)cc2CC1C (centres undefined) | u | n | n | n | n | u
O=C(N=Nc1c(O)n(Cc2ccccc2)c2ccccc12)c1cc2ccccc2cc1O | 15µM | x | n | n | n | u
COc1ccc(-c2csc3ncnc(Cl)c23)cc1 | u | u | n | n | n | u
Cc1ccc(NC(=O)Cn2nc(C(=O)O)c3ccccc3c2=O)cc1S(=O)(=O)N1CCOCC1 | n | n | n | n | x | n
CCCCOc1ccc(/C=C/C2=CC(C)(C)NC(=S)N2)cc1OCC | 13µM | n | n | n | n | u
CCc1nc(C)cc(N)c1OCc1ccccc1 | n | n | n | n | n | n
CCN=c1sc(C(=O)NCCc2ccccc2)cc(=O)n1CC | 18.4µM | u | u | n | n | u
CCN1CCN(c2cc(C)c3cc(NC(=O)/C=C/c4cccc(OC)c4OC)ccc3n2)CC1 | u | x | u | n | x | u
CC1(C)Cc2cccc(OCC(=O)OCC(=O)Nc3ccc(S(N)(=O)=O)cc3)c2O1 | n | n | n | n | x | n
Cc1ccc(NC(=O)N(Cc2c[nH]c3ccccc23)C2CCCCCC2)cc1C | 8.2µM | n | u | n | n | 7.3µM
CCc1c(C(=O)c2ccc(Cl)cc2)oc2c(C)c3oc(=O)cc(C)c3cc12 | n | n | n | n | n | n
COc1cc(OC)cc(-c2cc3nc(C)c(CCC(=O)Nc4ccccc4OC)c(C)n3n2)c1 | 23µM | u | u | n | u | u
Cc1nc2ccc(NC(=O)c3cccc(C(F)(F)F)c3)cc2o1 | u | n | n | n | n | 23µM
CCCOc1cccc(C(=O)N(Cc2sccc2C)C2CCS(=O)(=O)C2)c1 (centres undefined) | 13µM | x | x | n | x | u
O=C(c1ccc(Cl)c(S(=O)(=O)N2CCOCC2)c1)N1CCN(c2ccccc2)CC1 | u | n | n | n | n | u
Cc1ccc(NC2=NC3(CCCCC3)N=C(N)N2)c(C)c1 | u | n | n | n | n | 23µM
CC(C)=CCC/C(C)=C/CNC(=O)C[C@H]1C[C@H](C(=O)N2CCCCC2)[C@@]2(CCc3ccccc3)c3[nH]c4cc(-c5ccco5)ccc4c3CCN2C1=O | u | n | u | n | n | u
Cc1nc2ccccc2n1CCc1nc2c3ccccc3nc(SCC(=O)Nc3ccc(C(C)C)cc3)n2n1 | 9.2µM | u | n | n | n | 11.6µM
Cc1ccc(NC(=O)C[n+]2cc(-c3ccc(C)cc3)n3c2CCC3)cc1 | 5.17µM | n | n | n | n | 4.11µM
COc1ccc(CNC(=O)O[C@H]2Cn3c(=O)ccc(=O)n3[C@@H]3CN(S(=O)(=O)c4ccc(C)cc4)C[C@]23O)cc1OC | n | n | n | n | n | n
Cc1ccc(-c2noc(-c3nnn(CC(=O)Nc4cccc(C(F)(F)F)c4)c3N)n2)cc1 | 2.06µM | x | x | n | x | 2.06µM
CN(C)CCN(Cc1ccccc1)C(=O)c1[nH]c(C(F)(F)F)nc1-c1ccccc1 | u | n | n | n | n | n
SMILES | DT40 TDP1 no CPT | S2 tox | TGFb SMAD3 inh | HepG2 tox | ATXN2 expr inh | TDP1 cell CPT
CCCCN(C)CC(O)Cn1cc(/C=C/C(=O)c2ccc(Br)cc2)c2ccccc21 (centres undefined) | 5.2µM | x | u | n | n | 6.5µM
CCOCN(C(=O)Cn1cnc2cc(C)c(C)cc21)c1c(C)cccc1CC | 16.4µM | 28.2µM | n | n | n | 20.6µM
COc1ccccc1/C=C/c1onc(C)c1S(=O)(=O)N1CCC(C(=O)N2CCC(C)CC2)CC1 | 16µM | x | u | n | x | 21µM
CN(C)/C=C1\C=Cc2ccccc21 | 13µM | x | u | n | x | u
OC(CCN1CC2CCC(CC2)C1)(Cc1ccccc1)c1ccco1 (centres undefined) | u | n | n | n | n | u
CCOC(=O)[C@@H]1[C@H]2COc3ccccc3[C@H]2N2C(=O)N(c3ccc(C(F)(F)F)cc3)C(=O)[C@]12C | 14.6µM | u | u | n | n | 18.4µM
COc1ccc(CCC(=O)N2CCN(C3CCCCC3)CC2)cc1 | n | u | n | n | n | n
CCOc1cc(S(=O)(=O)NCc2cccs2)ccc1Cl | u | n | n | n | n | u
CC(OC(=O)c1ccc(O)cc1)C(=O)Nc1ccc(Oc2ccccc2)cc1 (centres undefined) | 20.6µM | n | u | n | n | u
COc1ccc2cc3c(N)nn(C(=O)Cc4c[nH]c5ccccc45)c3nc2c1 | 4.1µM | u | u | n | x | 10µM
CC(=O)Nc1ccc(S(=O)(=O)NCCC(=O)Nc2ncccc2C)cc1 | n | n | n | n | n | n
O=c1c2ccccc2nc(-c2ccccc2)n1Cc1ccccc1 | 25.9µM | n | n | n | n | n
CCCNC(=O)C1(C)CCCN(Cc2c3ccccc3nn2C)C1 (centres undefined) | 21µM | n | n | n | n | 21µM
COc1ccc(Br)cc1CNC(=O)c1cc(=O)[nH]c2ccc(S(=O)(=O)N3CCCCC3C)cc12 (centres undefined) | u | x | n | n | x | u
Cc1ccccc1Nc1nc(-c2sc(NC(=O)c3ccco3)nc2C)cs1 | u | n | n | n | n | u
Cc1ccc(O)c(NC(=O)C2CC(c3c(F)cccc3Cl)=NO2)c1 (centres undefined) | u | x | n | n | x | n
CC1=N/C(=C\c2ccc([N+](=O)[O-])cc2)C(=O)N1c1ccc(F)cc1F | 18µM | n | n | n | n | u
O=C(Nc1cccc(Cl)c1)Nc1nc(-c2ccccc2)cs1 | u | u | u | n | n | u
COc1ccc(C(=O)NCC(=O)N=Nc2c(O)n(Cc3ccccc3)c3ccccc23)cc1OC | 16µM | n | n | n | n | u
CCCCN(CCCC)C(=O)/C=C/c1cccc([N+](=O)[O-])c1 | 16.4µM | u | n | n | n | u
O=[N+]([O-])c1cc(-c2nc(-c3ccco3)no2)ccc1NCc1ccccc1 | u | n | n | n | n | n
CCS(=O)(=O)N1Cc2cc(C(=O)NCCOC)nc(-c3cccc(-c4ccncc4)c3)c2[C@H]1CCO | n | n | x | x | n | n
O=C(O)c1ccccc1N=Nc1ccc(O)cc1 | 15µM | n | n | n | n | 26µM
N#Cc1ccc(OCC(=O)N2CCN(c3ccc(C(F)(F)F)cn3)CC2)cc1 | n | n | n | n | n | n

Assay outcomes: PubChem, National Center for Advancing Translational Sciences (NCATS)
